ATXN viability = cell viability loss in ATXN counter-screen. S2 cells (HEK-293 line with an ATXN2-luciferase reporter) viability, CellTiter-Fluor protease fluorescence, 24 h. Potency, µM (doses to about 56.7 µM), usual class: cytotoxic. actives 0.49% (n = 400,000); note: nearly all actives have a fitted effect of over 40% in size
DT40 TDP1 no CPT = qHTS for Inhibitors of human tyrosyl-DNA phosphodiesterase 1 (TDP1): qHTS in cells in absence of CPT | actives 15% (n = 420,000) | DT40 Tdp1-/- hTDP1 cells, no CPT, ATP luminescence, 48 h | Potency, µM (highest dose often 46.2 µM), inactives show at the top dose activity change, negative = growth inhibition, most hits filed as inhibitors | AID 686978, 2013; note: % is set by controls: 0 for no effect and ±100 for the full control effect; nearly all actives have a fitted effect of over 55% in size
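DT40 Tdp1-/-;hTDP1 cells, no CPT (DMSO vehicle only), 400 cells/well; compounds pin-transferred; ≥48 hr, 37 °C; CellTiter-Glo 30 min RT dark, luminescence read.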
ATXN2 expr inh = reduces ATXN2 reporter expression in HEK-293 cells; Potency, µM (series often up to 57 µM), for the others: at the highest dose activity change, negative = inhibition, hits mostly inhibitors; HEK-293 ATXN2-luciferase reporter, luminescence, 24 h; AID 1745845; actives 0.72% (n = 360,000); note: % is set by controls: 0 for no effect and ±100 for the full control effect; nearly all actives have a fitted effect of over 55% in size
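ATXN2-luciferase reporter cells (luciferase flanked by upstream and downstream ATXN2 gene portions) were treated 24 h at 37 °C with compounds at up to 57 uM. SteadyGlo luminescence gave expression; GF-AFC fluorescence gave viability.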
DT40 TDP1 CPT = growth inhibition of DT40 Tdp1-/-;hTDP1 cells with camptothecin (screen for TDP1 inhibitors) | Potency, µM (top dose mostly 46.2 µM), without a hit: at the top dose activity change, negative = growth inhibition, most hits filed as inhibitors | chicken DT40 Tdp1-/-;hTDP1 cells + 20 nM CPT, ATP luminescence, 48 h | actives 12% (n = 420,000) | AID 686979; note: % is set by controls: 0 for no effect and ±100 for the full control effect; nearly all actives have a fitted effect of over 55% in size
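Chicken DT40 Tdp1-/- cells stably complemented with human TDP1 were seeded at 400 cells/well in medium containing 20 nM camptothecin, exposed to pin-transferred compounds, and grown at 37 °C for at least 48 hr. Viability was read as ATP luminescence.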
TGFb inhibitor = inhibitors of TGF-b signaling; HepG2 CAGA-GFP TGF-b/SMAD3 reporter, GFP fluorescence, 18 h; TGF-beta stimulated, 500 pg/mL final; Potency, µM (doses to about 46.1 µM), for the others: at the top dose activity, negative = inhibition, usual class: inhibitors; AID 588855; actives 1.2% (n = 410,000); note: % is set by controls: 0 for no effect and ±100 for the full control effect; nearly all actives have a fitted effect of over 65% in size
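GFP signal (ex488/em500-530) from TGF-beta-stimulated HEPG2 CAGA-GFP cells, 500 pg/mL final, 18 h at 37 degrees C in DMEM plus 1% FBS, normalized to unstimulated and DMSO-stimulated controls.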
HepG2 viability = counter-screen for TGF-b inhibitors: cytotoxicity in HepG2 cells | HepG2 CAGA-GFP viability, ATP luminescence, 18 h | Potency, µM (doses to about 46.1 µM), for the others: at the top dose activity change, negative = cytotoxicity, usual class: cytotoxic | actives 0.76% (n = 410,000)
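CellTiter-Glo luminescence gave cytotoxicity after 18 hours at 37 degrees C. The cells were HepG2 CAGA-GFP in 1% FBS DMEM, stimulated with 500 pg/mL TGF-beta after compound addition. %Activity was normalised to no-cell wells (complete cell-killing) and DMSO (no toxicity), and curves were fitted and classified.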
* hit, by the source's call; [ ] = another dose, or the depositor's remark. Only some compounds are listed: those with a hit (about 17% of all), similar ones and a draw of the others. Calls come from the whole dose curve; as a rule, active = well fitted curve in the direction sought with a large enough effect; inconclusive = small, poorly fitted or top-dose-only effect, or another doubt; inactive = no such curve, though single readings can be large; an effect the other way counts as inactive or inconclusive. Potency is the fitted concentration of half-maximal effect.

`CSCCC1NC(=O)C(C(C)=Nc2ccccc2)=C1O` (stereo unspecified) gave ATXN viability inactive, DT40 TDP1 no CPT inconclusive, ATXN2 expr inh 21%, DT40 TDP1 CPT -20%, TGFb inhibitor inconclusive and HepG2 viability 11%.
CC(=O)N1CCc2cc(S(=O)(=O)CCC(=O)Nc3ccc(Cl)cc3F)ccc21 was read as ATXN viability inactive, DT40 TDP1 no CPT -3%, ATXN2 expr inh -14%, DT40 TDP1 CPT -21%, TGFb inhibitor -2% and HepG2 viability -10%.
Screening COc1ccc(C)cc1NC(=O)C(=O)NCCc1csc(-c2ccc(C)cc2)n1 returned DT40 TDP1 no CPT inconclusive, DT40 TDP1 CPT inconclusive, TGFb inhibitor 0% and HepG2 viability -5%.
CCOc1cc(/C=N/NC(=O)C(=O)NCc2ccc3c(c2)OCO3)ccc1OCC(=O)N1CCOCC1 was read as ATXN viability inactive, DT40 TDP1 no CPT 13%, ATXN2 expr inh 8%, DT40 TDP1 CPT -1%, TGFb inhibitor 12% and HepG2 viability 8%.
Screening COc1ccc(Nc2nc3cc(C)ccc3cc2C#N)c(OC)c1 returned ATXN viability inactive, DT40 TDP1 no CPT 0.029µM*, ATXN2 expr inh 13%, DT40 TDP1 CPT 1.2µM*, TGFb inhibitor 1% and HepG2 viability 2%.
For CC(NCCOc1ccccc1F)C(=O)Nc1ccc(S(N)(=O)=O)cc1 (stereo unspecified) the results were ATXN viability inactive, DT40 TDP1 no CPT 7%, DT40 TDP1 CPT 13%, TGFb inhibitor -1% and HepG2 viability -14%.
`C[N+](C)(C)CCN1C(=O)c2ccccc2C1=O` gave ATXN viability inactive, DT40 TDP1 no CPT -17%, ATXN2 expr inh 3% and DT40 TDP1 CPT -4%.
COC(=O)c1ccc(-c2ccc(/C=N/N3C(=O)C4C5C=CC(C6CC56)C4C3=O)o2)cc1 (stereo unspecified) was read as ATXN viability inactive, DT40 TDP1 no CPT 18µM*, ATXN2 expr inh 11%, DT40 TDP1 CPT inconclusive, TGFb inhibitor 2% and HepG2 viability -7%.
Screening CC[C@]12c3[nH]c4ccccc4c3CCN1C(=O)C(CC(=O)NC/C=C(\C)CCC=C(C)C)C[C@@H]2C(=O)N1CCN(C(=O)c2ccco2)CC1 (stereo partly specified) returned DT40 TDP1 no CPT inconclusive, ATXN2 expr inh 0%, DT40 TDP1 CPT 16µM*, TGFb inhibitor inconclusive and HepG2 viability -13%.
`Nc1nc(Nc2ccccc2Cl)cc(=O)[nH]1` gave ATXN viability inactive, DT40 TDP1 no CPT inconclusive, ATXN2 expr inh 3%, DT40 TDP1 CPT 17%, TGFb inhibitor 0% and HepG2 viability -21%.
CCCCN(CCCC)S(=O)(=O)c1ccc(N2CCCC2=O)c([N+](=O)[O-])c1 was read as ATXN viability inactive, DT40 TDP1 no CPT 21µM*, ATXN2 expr inh -11%, DT40 TDP1 CPT inconclusive, TGFb inhibitor 2% and HepG2 viability -16%.
`COc1ccc(OC)c(Nc2nc(-c3ccccc3O)nc3ccccc23)c1` gave DT40 TDP1 no CPT inconclusive, ATXN2 expr inh -11%, DT40 TDP1 CPT -15%, TGFb inhibitor inconclusive and HepG2 viability -9%.
For Cc1nc(N2CCCC2)c2c(C(=O)Nc3ccc(C)c(Cl)c3)c(C)oc2n1 the results were DT40 TDP1 no CPT inconclusive, DT40 TDP1 CPT inconclusive, TGFb inhibitor -11% and HepG2 viability -1%.
Screening CC1=C(C(=O)Nc2ccccc2C(=O)NC2CCCCC2C)SCCO1 (stereo unspecified) returned ATXN viability inactive, DT40 TDP1 no CPT inconclusive, ATXN2 expr inh 3%, DT40 TDP1 CPT inconclusive, TGFb inhibitor -21% and HepG2 viability -22%.
`Cc1cccc2cc(C3CC(c4ccco4)=NN3C(=O)CCC(=O)O)c(Cl)nc12` (stereo unspecified) gave ATXN viability inactive, DT40 TDP1 no CPT inconclusive, ATXN2 expr inh 0%, DT40 TDP1 CPT inconclusive, TGFb inhibitor 3% and HepG2 viability 7%.
For CCN(CC)CCC=C(c1cccs1)c1cccs1 the results were ATXN viability inactive, DT40 TDP1 no CPT 23µM*, ATXN2 expr inh -20%, DT40 TDP1 CPT inconclusive, TGFb inhibitor -3% and HepG2 viability -16%.
`O=C(NCc1ccccn1)c1cc(-c2ccc(-c3ccccc3)cc2)nc2ccccc12` gave ATXN viability inactive, DT40 TDP1 no CPT 8.2µM*, DT40 TDP1 CPT 16µM*, TGFb inhibitor -11% and HepG2 viability -32%.
For CC1(C)CC(=O)C=C(NNC(=O)c2ccccc2)C1 the results were ATXN viability inactive, DT40 TDP1 no CPT -13%, ATXN2 expr inh -2%, DT40 TDP1 CPT -1%, TGFb inhibitor -35% and HepG2 viability 14%.
For Cc1ccc(CNC(=O)CCC2CCCN(Cc3ccc4cccc(F)c4n3)C2)o1 (stereo unspecified) the results were ATXN viability inactive, DT40 TDP1 no CPT inconclusive, ATXN2 expr inh -24%[11.3 µM], DT40 TDP1 CPT -20%, TGFb inhibitor 5% and HepG2 viability 8%.
O=C(CC1Nc2cccc3cccc(c23)NC1=O)Nc1ccccc1 (stereo unspecified) was read as ATXN viability inactive, DT40 TDP1 no CPT 26µM*, ATXN2 expr inh -8%, DT40 TDP1 CPT inconclusive, TGFb inhibitor 2% and HepG2 viability -7%.
CCc1ccc(NC(=O)c2sc3nc(C)cc(C)c3c2NC(=O)c2ccccc2)cc1 was read as ATXN viability inactive, ATXN2 expr inh 10%, TGFb inhibitor 24% and HepG2 viability -6%.
Screening O=C(Nc1ccncc1)C1CC1c1ccccc1 (stereo unspecified) returned ATXN viability inactive, DT40 TDP1 no CPT inconclusive, ATXN2 expr inh -4%, DT40 TDP1 CPT 16µM*, TGFb inhibitor -17% and HepG2 viability -14%.
Screening COc1cc(CN2CCN(C(=O)c3ccc(-c4ccccc4)cc3)CC2)cc(OC)c1OC returned ATXN viability inactive, DT40 TDP1 no CPT 26µM*, ATXN2 expr inh -29%, DT40 TDP1 CPT 21µM*, TGFb inhibitor -14% and HepG2 viability -9%.
For FC(F)(F)c1ccccc1-c1ccc2ncnc(NCc3cccs3)c2c1 the results were DT40 TDP1 no CPT inconclusive and DT40 TDP1 CPT 23µM*.
For Cc1ccc(S(=O)(=O)N2C[C@@H](C)[C@]3(C2)[C@H](O)[C@H](OC(=O)NC2CCCC2)C[C@H]2C(=O)N(c4ccccc4)C(=O)[C@H]23)cc1 the results were ATXN viability inactive, DT40 TDP1 no CPT inconclusive, ATXN2 expr inh -12%, DT40 TDP1 CPT -18%, TGFb inhibitor -29% and HepG2 viability -4%.
